Results as given in PubChem BioAssay AID1159580 (chemical genetic matrix, 2015).
Several values for one entry are separate records, joined by “and”; a condition that tells them apart may be missing. Identical values can stand only once. Hit rate of the full screen: of about 5,500 compounds, about 2,000 (36%) were called active. Inconclusive results (about 18%) are left out. No stated cut-off is given here; in the data, active means normalized growth mostly below about 0.91 (no sharp cut-off); inconclusive means no clear call, values can overlap the other calls; inactive means mostly above about 0.92. This is one part of the list.

Assay: chemical genetic growth profiling, strain panel (AID 1159580);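 further: tested at 20 µM; growth read once vehicle control cultures reached saturation at 30 °C; 1 = growth at the plate median or of vehicle wells; lower values mean less growth of the strain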
Settings: S. cerevisiae deletion strains, growth OD

Measured: normalized growth

O=C1C=C(O)c2ccccc2C1=O
inactive: locus YAL013W, strain DEP1, hits give low values 0.969 | locus YAL026C, strain drs2, hits give low values 0.938 | locus YAL030W, strain snc1, hits give low values 0.959 | locus YBL061C, strain skt5, hits give low values 0.956 | locus YBR009C, strain hhf1, hits give low values 0.948 | locus YBR021W, strain FUR4, hits give low values 1.05 | locus YBR023C, strain chs3, hits give low values 0.95 | locus YBR171W, strain sec66, hits give low values 0.952 | locus YBR229C, strain ROT2, hits give low values 0.979 | locus YBR231C, strain swc5, hits give low values 0.932 | locus YBR279W, strain paf1, hits give low values 0.953 | locus YCL011C, strain gbp2, hits give low values 0.925 | locus YCL016C, strain dcc1, hits give low values 0.95 | locus YCL029C, strain bik1, hits give low values 0.971 | locus YCL061C, strain MRC1, hits give low values 0.93 | locus YCL069W, strain vba3, hits give low values 0.963 | locus YCR088W, strain abp1, hits give low values 0.934 | locus YDL005C, strain med2, hits give low values 0.947 | locus YDL035C, strain GPR1, hits give low values 1.01 | locus YDL040C, strain nat1, hits give low values 0.966 | locus YDL074C, strain BRE1, hits give low values 1.03 | locus YDL101C, strain DUN1, hits give low values 0.971 | locus YDL134C, strain PPH21, hits give low values 0.968 | locus YDL185W, strain tfp1, hits give low values 0.907 | locus YDL192W, strain arf1, hits give low values 0.958 | locus YDR001C, strain nth1, hits give low values 0.944 | locus YDR069C, strain doa4, hits give low values 0.912 | locus YDR101C, strain arx1, hits give low values 0.978 | locus YDR150W, strain NUM1, hits give low values 0.972 | locus YDR162C, strain NBP2, hits give low values 0.882 | locus YDR195W, strain ref2 0.995 | locus YDR297W, strain sur2, hits give low values 0.931 | locus YDR318W, strain mcm21, hits give low values 0.928 | locus YDR335W, strain msn5, hits give low values 0.94 | locus YDR388W, hits give low values 0.966 | locus YDR392W, strain spt3, hits give low values 0.796 | locus YDR502C, strain sam2, hits give low values 0.941 | locus YEL003W, strain gim4, hits give low values 0.925 | locus YEL037C, strain rad23, hits give low values 0.944 | locus YEL061C, strain CIN8 (second series), hits give low values 0.948 | locus YEL061C, strain CIN8, hits give low values 0.966 | locus YER015W, strain faa2, hits give low values 0.94 | locus YER016W, strain bim1, hits give low values 0.957 | locus YER110C, hits give low values 0.955 | locus YER111C, strain swi4, hits give low values 0.965 | locus YER155C, strain BEM2 (second series), hits give low values 0.954 | locus YER155C, strain BEM2, hits give low values 0.957 | locus YER167W, strain BCK2, hits give low values 0.98 | locus YGL078C, strain dbp3, hits give low values 1.01 | locus YGL086W, strain mad1, hits give low values 0.976 | locus YGL167C, strain pmr1, hits give low values 0.948 | locus YGL173C, strain kem1, hits give low values 0.942 | locus YGL227W, strain vid30, hits give low values 0.977 | locus YGL240W, strain doc1, hits give low values 0.89 | locus YGL248W, strain PDE1, hits give low values 0.966 | locus YGL253W, strain hxk2, hits give low values 0.924 | locus YGR078C, strain PAC10, hits give low values 0.963 | locus YGR135W, strain pre9, hits give low values 0.973 | locus YGR252W, strain gcn5, hits give low values 1.03 | locus YHR013C, strain ard1, hits give low values 0.963 | locus YHR027C, strain rpn1, hits give low values 0.935 | locus YHR030C, strain SLT2, hits give low values 0.963 and 0.867 | locus YHR079C, strain IRE1 (second series), hits give low values 0.981 | locus YHR094C, strain hxt1, hits give low values 1 | locus YHR129C, strain ARP1, hits give low values 0.988 | locus YHR142W, strain chs7, hits give low values 0.93 | locus YHR200W, strain rpn10, hits give low values 0.962 | locus YIL066C, strain RNR3, hits give low values 0.972 | locus YIL073C, strain SPO22, hits give low values 0.992 | locus YIL125W, strain kgd1, hits give low values 0.962 | locus YIR030C, strain dcg1, hits give low values 0.972 | locus YJL092W, strain hpr5, hits give low values 0.934 | locus YJL095W, strain BCK1 (second series), hits give low values 0.931 | locus YJL095W, strain BCK1, hits give low values 0.949 and 0.923 | locus YJL115W, strain asf1, hits give low values 0.938 | locus YJL129C, strain trk1, hits give low values 0.967 | locus YJL134W, strain LCB3, hits give low values 0.967 | locus YJL154C, strain vps35, hits give low values 0.933 | locus YJL166W, strain qcr8, hits give low values 0.92 | locus YJL168C, strain set2, hits give low values 0.955 | locus YJL187C, strain SWE1 (second series), hits give low values 0.957 | locus YJL187C, strain SWE1, hits give low values 0.946
active: locus YAL021C, strain ccr4, hits give low values 0.905 | locus YDR137W, strain rgp1, hits give low values 0.683 | locus YDR159W, strain sac3, hits give low values 0.802 | locus YDR334W, strain swr1, hits give low values 0.884 | locus YFR010W, strain ubp6, hits give low values 0.896 | locus YHR079C, strain IRE1, hits give low values 0.774 | locus YJL164C, strain tpk1, hits give low values 0.913
